BoNT-F LC inh = BoNT/F light chain protease inhibitors, primary screen, biochemical, flow cytometry, MLPCN library. Botulinum neurotoxin type F light chain protease (Clostridium botulinum). Multiplex microsphere protease cleavage assay. inhibition, % at 10 µM. 360,000 tested, 0.22% active; in the data active = inhibition above about 35%, passing the limit was not always enough; inconclusive = no clear call, values can overlap the other calls; also: plate controls were buffer without enzyme for full effect and enzyme alone for no effect
PfHsp40 rescue = rescue of yeast from PfHsp40 toxicity, primary screen, S. cerevisiae, ATP luminescence; S. cerevisiae expressing PfHsp40, growth rescue; growth rescue, % at 12.5 µM; 340,000 tested, 0.68% active; AID 504582, 2011; in the data active = growth rescue above about 28%, passing the limit was not always enough; inconclusive = no clear call, values can overlap the other calls;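 also: yeast W303a lacking pdr1 and pdr3 grown in galactose medium; growth measured after three days at 30 °C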
Anthrax LF inh2 = Bacillus anthracis LF protease inhibitors, primary screen, biochemical, multiplex microsphere, MLPCN library | Lethal factor (Bacillus anthracis), P15917 | 360,000 tested, 0.12% active | multiplex microsphere protease cleavage assay | inhibition, % at 10 µM; also: plate controls were buffer without enzyme for full effect and enzyme alone for no effect
MazEF act = activators of E. coli MazEF toxin-antitoxin RNase, primary screen, biochemical, fluorescence, uHTS. FAM/BHQ RNA-DNA oligo cleavage fluorescence, 5 h. activation, % at 20 µM. 350,000 tested, 0.32% active; in the data active = activation above about 50%
Autofluor counter = compound fluorescence in toxin protease inhibitor counterscreen | fluorescence intensity (concentration not given with the values) | compound autofluorescence counterscreen, microsphere flow cytometry; hits give high values | 360,000 tested, 3.1% active; in the data active = fluorescence intensity above about 16000; inconclusive = no clear call, values can overlap the other calls
BoNT A protease = BoNT/A light chain protease inhibitors, primary screen, biochemical, flow cytometry, MLPCN library; AID 588499, 2011; inhibition, % at 10 µM; 360,000 tested, 0.17% active; Botulinum neurotoxin type A light chain protease (Clostridium botulinum A str. ATCC 3502); multiplex microsphere protease substrate cleavage; also: plate controls were buffer without enzyme for full effect and enzyme alone for no effect
* = called active by the depositor; ? = inconclusive; / = no result given. Rows were chosen to be rich in hits. Some 4.3% of all compounds tested hit in one or more screens of this group. Rule as the data show it, unless noted: active = inhibition above about 30%; inconclusive = no clear call, values can overlap the other calls; inactive = below that.

SMILES	BoNT-F LC inh	PfHsp40 rescue	Anthrax LF inh2	MazEF act	Autofluor counter	BoNT A protease
Cc1ccc(S(=O)(=O)NCC(=O)Nc2ccc(C(F)(F)F)cc2)cc1	-2	-2	-1	0	23413*	-1
N/C(=N\OC(=O)c1ccc(Cl)c(Cl)c1)c1ccccn1	2	1	-2	3	9865	0
O=C(O)c1cc(NCc2c(F)cccc2Cl)ccc1N1CCOCC1	-2	105*	-1	-9	16103	1
Cc1cc2nc(-c3ccccn3)c(-c3ccccn3)nc2cc1C	11	-1	-1	/	3456	2
COc1cccc(-c2csc3nnc(SCC(=O)c4ccc(NC(C)=O)cc4)n23)c1	5	-1	-2	-15	10751	1
Cc1ccc(C(=O)CCC2CCCCC2=O)cc1 (stereo not drawn)	0	0	0	0	19947*	?
CCCC(=O)N1CCN(c2ccc([N+](=O)[O-])c(NC(C)c3ccccc3)c2)CC1 (stereo not drawn)	-4	11	-3	-8	16602*	-1
CC1(C(=O)Nc2ccc3c(c2)OCO3)CCN1C(=O)CCC1CCCC1 (stereo not drawn)	-17	/	-8	/	2859	-1
COc1ccc(N(CC(=O)Nc2cccc(C)c2C)S(=O)(=O)c2c(C)n[nH]c2C)cc1	-1	1	-1	-7	20057*	?
Cc1ccc(NC(=O)COc2ccc(S(=O)(=O)N3CCOCC3)cc2)cc1	3	0	-2	-13	22684*	1
COc1ccc(Cl)cc1NC(=O)CCc1nc(-c2ccccc2F)no1	-2	0	-5	-4	4978	1
COc1ccc(N(CC(=O)NCc2cccc(OC)c2)S(=O)(=O)c2c(C)noc2C)cc1	0	-2	-2	1	20088*	0
COCCN1CSC(=S)N(Cc2ccco2)C1	6	1	0	1	21084*	4
CCN1C(=O)CC(N2CCN(c3ccc(C(=O)c4ccncc4)cc3)CC2)C1=O (stereo not drawn)	-2	0	-3	-2	20385*	?
O=C(/C=C/c1ccc(S(=O)(=O)N2CCOCC2)cc1)NC(=S)Nc1ccc(N2CCOCC2)cc1	-6	46*	-2	14	7436	1
COc1cc2c(cc1OC)CN(C(=O)C1(c3ccccc3)CC1)CC2	3	10	0	-4	19639*	?
Cc1cccc(C(=O)O/N=C(\N)Cc2cccc3ccccc23)c1	-2	300*	-5	5	6423	0
CCn1c(CNc2ccc(Cl)cc2)nnc1SCc1ccc(Cl)cc1	-6	166*	1	-1	5524	0
O=C(Nc1cccnc1)c1cc(-c2ccc(Br)cc2)on1	-4	1	-3	-58	6207	0
O=C(Nc1ccc2c(c1)OCCO2)C1CCN(S(=O)(=O)c2cccs2)CC1	-3	0	2	-1	23275*	?
CC1(C)CC(=O)C(C=NCCN2CCN(CC(=O)Nc3ccc(F)cc3)CC2)=C(O)C1	-7	12	1	0	6043	1
C=CCS(=O)(=O)N1CCCC(Cc2ccccc2C)(C(=O)OCC)C1 (stereo not drawn)	?	0	-14	7	4167	3
CC1(C)NC(=O)N(CCOCCOc2ccc3ccccc3c2Br)C1=O	-10	0	-1	-12	21501*	-6
CC1CCCN(C(=O)CSc2nc3ncccc3[nH]2)C1 (stereo not drawn)	3	1	-2	3	3157	1
O=C(NNS(=O)(=O)c1ccccc1[N+](=O)[O-])c1ccc(F)cc1	-1	-1	-6	4	4350	0
SMILES	BoNT-F LC inh	PfHsp40 rescue	Anthrax LF inh2	MazEF act	Autofluor counter	BoNT A protease
O=c1[nH]c(=S)[nH]c2c1C(C1CCCCC1)OC(C1CCCCC1)C2 (stereo not drawn)	4	/	4	/	5463	0
Cn1c(=O)c(C(=O)NNC(=O)c2ccccc2Cl)c(O)c2ccccc21	8	82*	1	12	5247	1
CCN(CC)CCSc1nc(O)c(-c2ccccc2)c(=O)[nH]1	-3	-1	-2	4	17285*	-2
Cc1ccc(CN(c2ccc(C(=O)Nc3ccc4c(c3)OCO4)cc2)S(C)(=O)=O)cc1	-2	1	-1	23	15731	2
Cc1ccc(C)c(NC(=O)CN(C)C(=O)COc2cccc3c2OC(C)(C)C3)c1	-1	0	2	5	6350	1
CC1CC(C)CN(C(=O)Cn2c(SCC(=O)N3CCc4ccccc4C3)nc3ccccc32)C1 (stereo not drawn)	26	-1	1	-39	4589	-1
O=C(COc1ccc([N+](=O)[O-])cc1)Nc1cccc2nsnc12	2	-1	0	-15	?	-1
O=C(Nc1ccccc1)C1CCN(S(=O)(=O)c2cccs2)CC1	-2	0	5	-3	8563	2
CCOc1ccc(OCCC(=O)N2CCN(S(=O)(=O)c3cccc(F)c3)CC2)cc1	-16	/	-11	0	?	-10
Cc1nc2c(C(=O)NCc3ccc4c(c3)OCO4)c[nH]n2c(=O)c1Cl	-6	-1	2	-2	25275*	-4
CCCN(CC(=O)Nc1ccc(F)c(F)c1F)C(=O)Cc1ccc(OC)c(S(=O)(=O)N2CCOCC2)c1	3	1	-3	-12	4210	-2
O=C(O)c1ccc(Cl)c(NC(=O)C2CCCN2S(=O)(=O)c2cccc3nsnc23)c1 (stereo not drawn)	0	2	-3	-2	20420*	0
CCCN(CCC)CCCNC(=O)c1ccc(CS(=O)(=O)c2c(Cl)cccc2Cl)o1	-6	0	8	-7	3821	-1
O=C(Nc1ccc(Oc2cccnc2)cc1)C1CCN(Cc2cc(Cl)ccc2O)CC1	0	2	-2	-7	4731	0
CC(C)OC(=O)C(C#N)c1nc2ccccc2nc1N1CCCC1 (stereo not drawn)	-1	-1	-2	1	3598	6
CCCCCN(C(=O)CCC(=O)OCc1ccc(Cl)cc1Cl)c1c(N)n(CCCC)c(=O)[nH]c1=O	7	4	4	-3	5941	0
CN(CCn1ccnc1)Cc1cn(Cc2ccccc2)nc1-c1ccc2c(c1)OCO2	3	0	-3	3	4538	0
Cn1c(=O)c2cc(S(=O)(=O)NCCC(=O)NCCc3ccc(Cl)cc3)ccc2n(C)c1=O	-5	-2	0	1	17176*	-2
O=C(Nc1ccc2c(c1)OCO2)C1CC(=O)N(c2cccc(Cl)c2)C1 (stereo not drawn)	-3	0	1	11	3734	0
CCCCC(=O)Nc1ccc(C(=O)N2CCC(C(=O)OCC)CC2)cc1	3	-1	2	-3	23061*	1
